Measured values taken from PubChem BioAssay.
Unmarked numbers belong to inactive results. This is one part of the list. Calls of active or inactive are those of the source. Rule as the data show it, unless noted: active = inhibition above about 33%; inactive = the rest.

Experiments:
[1] = target: Photoreceptor-specific nuclear receptor (Homo sapiens) (UniProt Q9Y5X4); assay: retest of NR2E3-NCOR disrupting agonists – cell-based, luminescence, CHO-S two-hybrid, confirmation (AID 624378;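 active = average inhibition above a cutoff equal to the mean inhibition of all tested compounds plus one SD, cut at about 70% in these data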;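 also: 0% = DMSO in NR2E3 cells and 100% = DMSO in cells lacking NR2E3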); settings: CHO-S mammalian two-hybrid NR2E3-NCOR, luciferase luminescence; at 3.98 µM; active compounds read high
Sequence of Photoreceptor-specific nuclear receptor (Homo sapiens) (Q9Y5X4 whole entry, looked up): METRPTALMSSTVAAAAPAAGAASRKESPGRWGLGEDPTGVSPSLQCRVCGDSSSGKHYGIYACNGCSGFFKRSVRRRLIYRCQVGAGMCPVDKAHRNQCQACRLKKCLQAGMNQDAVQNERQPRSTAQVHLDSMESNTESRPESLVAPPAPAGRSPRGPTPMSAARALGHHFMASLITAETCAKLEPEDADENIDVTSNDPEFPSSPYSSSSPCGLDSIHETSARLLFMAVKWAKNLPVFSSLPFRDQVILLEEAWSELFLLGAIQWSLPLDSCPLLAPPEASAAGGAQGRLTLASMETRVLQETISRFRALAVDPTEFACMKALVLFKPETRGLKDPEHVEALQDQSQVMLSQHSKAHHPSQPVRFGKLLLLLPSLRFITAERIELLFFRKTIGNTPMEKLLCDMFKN

[2] = nonselective effects on VP16 transactivation – cell-based, luminescence, CHO-S, high throughput, counter-screen for NR2E3 agonist project, confirmation (AID 624379;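 active = mean inhibition above a cutoff equal to the average over all tested compounds plus one standard deviation, cut at about 70% in these data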;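 also: 0% = DMSO with VP16-transfected cells and 100% = DMSO with cells lacking VP16; higher means less reporter light so more repression of VP16 activity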); settings: CHO-S GAL4-VP16 luciferase reporter, at 3.98 µM, active compounds read high
[3] = VP16-driven transactivation reporter suppression – cell-based, luminescence, HEK293, counter-screen for COUP-TFII antagonist project (AID 687007; in the data active = inhibition above about 13%); settings: HEK293 Gal4-VP16 luciferase reporter, at 8.5 µM, active compounds read high
[4] = target: COUP transcription factor 2 (Homo sapiens) (UniProt P24468); assay: retest of COUP-TFII reporter suppressors – cell-based, luciferase reporter, HEK293, triplicate, confirmation (AID 687008;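 active = mean inhibition over three repeats above a set limit taken from the earlier primary screen, cut at about 38% in these data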;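 also: 100% = cells given the luciferase reporter alone without the COUP-TF2 vector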); settings: HEK293 NGFI-A luciferase reporter, luminescence; at 8.5 µM; active compounds read high
Sequence of COUP transcription factor 2 (Homo sapiens) (P24468 whole entry, looked up): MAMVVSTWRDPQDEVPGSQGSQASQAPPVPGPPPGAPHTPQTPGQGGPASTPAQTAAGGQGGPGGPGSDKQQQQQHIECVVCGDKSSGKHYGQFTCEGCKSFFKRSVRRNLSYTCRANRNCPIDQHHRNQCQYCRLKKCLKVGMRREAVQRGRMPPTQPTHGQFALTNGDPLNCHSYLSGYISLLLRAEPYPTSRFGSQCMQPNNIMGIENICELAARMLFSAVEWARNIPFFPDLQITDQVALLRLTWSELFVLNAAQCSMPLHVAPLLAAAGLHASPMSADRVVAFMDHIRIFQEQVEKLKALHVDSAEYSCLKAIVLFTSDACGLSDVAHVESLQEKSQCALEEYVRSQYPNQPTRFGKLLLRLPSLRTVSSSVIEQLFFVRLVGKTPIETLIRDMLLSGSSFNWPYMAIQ

[5] = StAR promoter reporter inhibitors, counter-screen for LRH-1 inverse agonist project, cell-based, luminescence, high throughput (AID 651611; in the data active = inhibition above about 28%); settings: StAR promoter luciferase reporter counterscreen, at 3.6 µM, active compounds read high
[6] = target: Nuclear receptor subfamily 5 group A member 2 (Homo sapiens) (UniProt O00482); assay: NR5A2 activity suppression in reporter cells – cell-based, luminescence, confirmation (AID 651613; in the data active = inhibition above about 42%;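 also: HEK293T cells co-transfected with LRH-1 and StAR promoter luciferase reporter; 0% = vehicle wells and 100% = parental cells lacking receptor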); settings: cell-based LRH-1 luciferase reporter, inverse agonism; at 3.6 µM; active compounds read high
Sequence of Nuclear receptor subfamily 5 group A member 2 (Homo sapiens) (O00482 whole entry, looked up): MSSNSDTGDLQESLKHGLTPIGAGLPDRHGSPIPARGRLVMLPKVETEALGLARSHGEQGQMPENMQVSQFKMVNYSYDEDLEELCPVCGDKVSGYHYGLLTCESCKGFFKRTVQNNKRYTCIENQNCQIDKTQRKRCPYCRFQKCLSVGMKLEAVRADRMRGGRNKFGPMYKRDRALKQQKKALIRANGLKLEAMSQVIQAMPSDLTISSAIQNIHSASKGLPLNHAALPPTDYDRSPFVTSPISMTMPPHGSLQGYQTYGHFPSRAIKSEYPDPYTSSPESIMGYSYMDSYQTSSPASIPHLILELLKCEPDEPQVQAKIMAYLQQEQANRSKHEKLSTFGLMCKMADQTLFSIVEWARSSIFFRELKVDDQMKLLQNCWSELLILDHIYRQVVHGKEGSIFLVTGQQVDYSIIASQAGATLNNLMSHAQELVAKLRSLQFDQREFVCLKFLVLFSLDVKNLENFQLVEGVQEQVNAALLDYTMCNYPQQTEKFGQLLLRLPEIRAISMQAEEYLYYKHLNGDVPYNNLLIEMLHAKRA

[7] = target: Steroidogenic factor 1 (Homo sapiens) (UniProt Q13285); assay: inverse agonism at SF1 nuclear receptor – cell-based, luminescence, high throughput, counter-screen for LRH-1 inverse agonist project (AID 651614; in the data active = inhibition above about 44%;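 also: cells cotransfected with StAR promoter reporter and SF1 expression vector; 0% = vehicle on cells with receptor and 100% = vehicle on cells lacking receptor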); settings: cell-based SF1 luciferase reporter, at 3.6 µM, active compounds read high
Sequence of Steroidogenic factor 1 (Homo sapiens) (Q13285 whole entry, looked up, the tested form may be a part): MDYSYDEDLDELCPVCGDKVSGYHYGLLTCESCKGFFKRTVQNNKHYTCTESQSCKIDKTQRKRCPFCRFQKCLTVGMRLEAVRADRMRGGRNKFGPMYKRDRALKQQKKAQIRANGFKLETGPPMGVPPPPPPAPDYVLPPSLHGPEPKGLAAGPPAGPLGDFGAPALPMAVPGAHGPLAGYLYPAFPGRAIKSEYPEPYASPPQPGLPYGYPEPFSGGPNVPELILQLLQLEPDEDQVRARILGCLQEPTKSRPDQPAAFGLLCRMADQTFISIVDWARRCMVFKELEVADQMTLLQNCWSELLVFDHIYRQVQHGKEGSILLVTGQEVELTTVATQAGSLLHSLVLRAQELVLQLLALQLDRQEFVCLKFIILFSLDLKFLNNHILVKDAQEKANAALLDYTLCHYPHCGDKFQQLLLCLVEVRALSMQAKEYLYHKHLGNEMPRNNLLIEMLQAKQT

[8] = compounds suppressing VP16-driven luciferase signal – cell-based, luminescence, high throughput, counter-screen for LRH-1 inverse agonist project (AID 651615); settings: Gal4-VP16 luciferase reporter cells, at 3.6 µM, active compounds read high

Compound: OC[C@@H]1CN(Cc2ccc(-c3ccccc3)cc2)C[C@H](n2cnc3c(NC4CCCC4)ncnc32)O1
- inhibition [1]: 94.9% (active)
- inhibition [2]: 78.4% (active)
- inhibition [3]: 4.62%
- inhibition [4]: 63.3% (active)

Compound: CCCCCCCN(C(=O)CCl)c1ccccc1C
- inhibition [5]: 21%
- inhibition [6]: 49.9% (active)
- inhibition [7]: 42.9% (active)
- inhibition [8]: -8.25%

Compound: Cc1c(OCC(=O)NCCCN2CCOCC2)ccc2c(-c3ccccc3)cc(=O)oc12
- inhibition [5]: 2.78%
- inhibition [6]: 37.8%
- inhibition [7]: 36.5%
- inhibition [8]: 5.76%

Compound: CC(C)Oc1cccc(-c2cc(C(=O)NN3CCOCC3)c3ccccc3n2)c1
- inhibition [5]: 17.5%
- inhibition [6]: 40.7%
- inhibition [7]: 40.4%
- inhibition [8]: -17.7%

Compound: CCn1c(CNC(=O)c2cc(OC)c(OC)c(OC)c2)cc2cc(C)ccc21
- inhibition [1]: 85.2% (active)
- inhibition [2]: 71% (active)
- inhibition [3]: 4.19%
- inhibition [4]: 15.9%

Compound: CNc1nc2sc3c(c2c(=O)n1C)CC(C)(C)SC3
- inhibition [5]: 2.32%
- inhibition [6]: 34.9%
- inhibition [7]: 45.6% (active)
- inhibition [8]: -1.52%

Compound: CCCN(CC(=O)Nc1ccccc1C)CC(=O)Nc1ccc(Br)cc1F
- inhibition [5]: 8.48%
- inhibition [6]: 58.6% (active)
- inhibition [7]: 51.6% (active)
- inhibition [8]: 1.69%

Compound: COCCn1c(C)cc(/C=C(\C#N)C(=O)OCC(=O)Nc2ccc(S(N)(=O)=O)cc2)c1C
- inhibition [5]: 11.2%
- inhibition [6]: 52.6% (active)
- inhibition [7]: 46.3% (active)
- inhibition [8]: -8.79%

Compound: CC(=O)CSc1nc(N)c(C#N)c(-c2cccs2)c1C#N
- inhibition [5]: 31.5% (active)
- inhibition [6]: 57.7% (active)
- inhibition [7]: 62.7% (active)
- inhibition [8]: 35% (active)

Compound: CCN(CC)CC(=O)Nc1ccc(-c2nc3cc(NC(=O)CN(CC)CC)ccc3o2)cc1
- inhibition [5]: -9.81%
- inhibition [6]: 42.5% (active)
- inhibition [7]: 39.6%
- inhibition [8]: -0.95%

Compound: O=[N+]([O-])c1ccc(N2CCN(S(=O)(=O)c3ccccc3)CC2)cc1NCc1cccnc1
- inhibition [5]: 6.64%
- inhibition [6]: 61% (active)
- inhibition [7]: 43.3% (active)
- inhibition [8]: 14.6%

Compound: COc1ccc(NC(=O)CSc2sc3c(O)cc(=O)[nH]c3c2C#N)c(OC)c1
- inhibition [5]: 1.46%
- inhibition [6]: 48.8% (active)
- inhibition [7]: 47.3% (active)
- inhibition [8]: 2.48%

Compound: O=C(CCl)NCc1cc(-c2ccc(Cl)cc2)no1
- inhibition [5]: 43.5% (active)
- inhibition [6]: 70.7% (active)
- inhibition [7]: 72.3% (active)
- inhibition [8]: -3.6%

Compound: N#Cc1cc(Br)ccc1N=C1CCCN1c1ccccc1
- inhibition [5]: 2.82%
- inhibition [6]: 44.5% (active)
- inhibition [7]: 42.6%
- inhibition [8]: 0.34%

Compound: Cc1cccc(CSC(Nc2ccc(F)cc2)=C(C#N)C#N)c1
- inhibition [5]: -5.34%
- inhibition [6]: 35%
- inhibition [7]: 29.4%
- inhibition [8]: 17.7%

Compound: COc1cc(-c2cnc3c(NC=O)cc(-c4ccccc4Cl)cn23)cc(OC)c1OC
- inhibition [5]: 64.9% (active)
- inhibition [6]: 45.6% (active)
- inhibition [7]: 62.6% (active)
- inhibition [8]: -21.3%

Compound: c1csc(CCNc2ncnc3sc4c(c23)CCC4)c1
- inhibition [5]: 10.5%
- inhibition [6]: 63.7% (active)
- inhibition [7]: 60.7% (active)
- inhibition [8]: 48.9% (active)

Compound: O=[N+]([O-])c1ccc(S(=O)Cc2ccccc2)c([N+](=O)[O-])c1 (stereo not drawn)
- inhibition [5]: 8.41%
- inhibition [6]: 43.5% (active)
- inhibition [7]: 22.4%
- inhibition [8]: 16.7%

Compound: O=C(CSc1n[nH]c(-c2ccccc2)n1)Nc1ccc(F)cc1F
- inhibition [5]: 5.84%
- inhibition [6]: 58.4% (active)
- inhibition [7]: 50.4% (active)
- inhibition [8]: 3.19%

Compound: COc1ccc2sc(-c3ccc(N(C)C)cc3)c(C#CCCO)c2c1
- inhibition [5]: 3.58%
- inhibition [6]: 21.3%
- inhibition [7]: 53.7% (active)
- inhibition [8]: -4.7%

Compound: CS(=O)(=O)N(CC(=O)N1CCN(Cc2ccc3c(c2)OCO3)CC1)Cc1ccc(Cl)cc1
- inhibition [5]: 12.5%
- inhibition [6]: 63% (active)
- inhibition [7]: 44.9% (active)
- inhibition [8]: 36.9% (active)

Compound: O=C1CCN(CCCN2CCC(=O)N(Cc3ccccc3)C2=S)C(=S)N1Cc1ccccc1
- inhibition [5]: -8.81%
- inhibition [6]: 27.2%
- inhibition [7]: 28.5%
- inhibition [8]: -0.72%

Compound: CCc1c(O)nc(SCC(=O)Nc2ccc(OC)cc2)n(C2CCCCC2)c1=O
- inhibition [5]: 13.3%
- inhibition [6]: 55.5% (active)
- inhibition [7]: 51.4% (active)
- inhibition [8]: 5.01%

Compound: COc1ccc(NC(=O)CSc2n[nH]c(-c3ccccn3)n2)cc1
- inhibition [5]: 2.28%
- inhibition [6]: 32.4%
- inhibition [7]: 20.2%
- inhibition [8]: 2.72%

Compound: COc1ccc(CCNC(=O)COC(=O)c2cccn2C)cc1
- inhibition [5]: 19%
- inhibition [6]: 42.9% (active)
- inhibition [7]: 46.3% (active)
- inhibition [8]: -13.7%

Compound: O=C(COc1ccc2c(-c3ccccc3)cc(=O)oc2c1)NCCCn1ccnc1
- inhibition [5]: 9.33%
- inhibition [6]: 36.4%
- inhibition [7]: 39%
- inhibition [8]: -19.5%

Compound: CCOC(=O)c1c(C)[nH]c(C(=O)COC(=O)/C=C/c2ccc3c(c2)OCO3)c1C
- inhibition [5]: 13%
- inhibition [6]: 36.5%
- inhibition [7]: 43.6% (active)
- inhibition [8]: 7.82%

Compound: O=C1/C(=C/c2ccccc2)CN(C(=O)CCN2CCOCC2)C/C1=C\c1ccccc1
- inhibition [5]: 21.9%
- inhibition [6]: 44.3% (active)
- inhibition [7]: 56.7% (active)
- inhibition [8]: 55.2% (active)

Compound: O=C(CNc1cccc2ccccc12)N/N=C/c1ccc([N+](=O)[O-])o1
- inhibition [5]: 27.6%
- inhibition [6]: 56.1% (active)
- inhibition [7]: 56% (active)
- inhibition [8]: 39.9% (active)

Compound: O=C(Nc1ccc(Cc2ccncc2)cc1)c1ccc([N+](=O)[O-])o1
- inhibition [5]: 16.6%
- inhibition [6]: 55.5% (active)
- inhibition [7]: 63.6% (active)
- inhibition [8]: -16.8%

Compound: CCOc1ccc(C(=O)c2cc([N+](=O)[O-])ccc2Cl)cc1
- inhibition [5]: 12.6%
- inhibition [6]: 42.3% (active)
- inhibition [7]: 39.5%
- inhibition [8]: -1.79%

Compound: Cc1c(C(=O)Nc2ccc(Cc3ccncc3)cc2)cccc1[N+](=O)[O-]
- inhibition [5]: -10.9%
- inhibition [6]: 56.2% (active)
- inhibition [7]: 49.9% (active)
- inhibition [8]: 19.6%

Compound: C#CCSc1nsc(SCC#C)c1C#N
- inhibition [5]: 3.79%
- inhibition [6]: 53.4% (active)
- inhibition [7]: 50.9% (active)
- inhibition [8]: -20%

Compound: O=C(c1ccccc1)c1cc(-c2ccccn2)c(N2CCOCC2)s1
- inhibition [5]: -8.68%
- inhibition [6]: 68.3% (active)
- inhibition [7]: 63.4% (active)
- inhibition [8]: 0.02%

Compound: O=C(Nc1cccc(NC(=O)c2ccccc2Cl)c1)c1ccc([N+](=O)[O-])o1
- inhibition [5]: 33.1% (active)
- inhibition [6]: 58.8% (active)
- inhibition [7]: 66.8% (active)
- inhibition [8]: -5.43%

Compound: O=C(CCl)NCCN1C(=O)S/C(=C\c2cccnc2)C1=O
- inhibition [5]: 10.2%
- inhibition [6]: 55.9% (active)
- inhibition [7]: 57.4% (active)
- inhibition [8]: -3.37%

Compound: O=C(c1ccc([N+](=O)[O-])o1)N1CCN(c2nc3c(F)cc(F)cc3s2)CC1
- inhibition [5]: -14.9%
- inhibition [6]: 60.2% (active)
- inhibition [7]: 60.4% (active)
- inhibition [8]: -0.11%

Compound: Cc1ccc[n+](CC(=O)Nc2ccc(Cl)c([N+](=O)[O-])c2)c1
- inhibition [5]: 9.69%
- inhibition [6]: 47% (active)
- inhibition [7]: 39.2%
- inhibition [8]: 13.9%

Compound: Cc1ccc(S(=O)(=O)N2CC(O)CC2C(=O)OCC(=O)Nc2ccc([N+](=O)[O-])cc2C(F)(F)F)cc1C (stereo not drawn)
- inhibition [5]: 18.7%
- inhibition [6]: 60.5% (active)
- inhibition [7]: 56% (active)
- inhibition [8]: -5.69%

Compound: Cc1csc(=O)n1CCC(=O)OCC(=O)Nc1ccc(N2CCOCC2)cc1
- inhibition [5]: -7.54%
- inhibition [6]: 54.1% (active)
- inhibition [7]: 44.2% (active)
- inhibition [8]: -3.02%

Compound: CS(=O)(=O)c1ccc(Cl)c(NC(=O)Nc2ccccc2)c1
- inhibition [5]: -6.75%
- inhibition [6]: 25.1%
- inhibition [7]: 17.5%
- inhibition [8]: -2.94%

Compound: O=C(CSc1nnnn1C1CCCC1)Nc1ccc2c(c1)OCCO2
- inhibition [5]: -0.49%
- inhibition [6]: 44.7% (active)
- inhibition [7]: 42.3%
- inhibition [8]: -30.9%

Compound: CC(=O)Nc1cc(-c2ccc(F)cc2)cn2c(-c3ccc(S(C)(=O)=O)cc3)cnc12
- inhibition [5]: 12.6%
- inhibition [6]: 51.4% (active)
- inhibition [7]: 48.7% (active)
- inhibition [8]: -16.1%

Compound: CCOC(=O)c1ccc(N2CCN(C(=O)c3ccccc3)CC2)c(NC(=O)c2ccco2)c1
- inhibition [5]: 26.2%
- inhibition [6]: 38.6%
- inhibition [7]: 40.9%
- inhibition [8]: -26.2%

Compound: CN1CCN(/N=C/c2nc(-c3cccc([N+](=O)[O-])c3)n3ccccc23)CC1
- inhibition [5]: -4.33%
- inhibition [6]: 38.9%
- inhibition [7]: 42.2%
- inhibition [8]: 3.29%

Compound: Cn1c(=O)c2c(nc(CN3CCOCC3)n2CC(=O)c2ccccc2)n(C)c1=O
- inhibition [5]: -4.41%
- inhibition [6]: -0.49%
- inhibition [7]: 1.97%
- inhibition [8]: 5.48%

Compound: O=C(CSc1n[nH]c(-c2ccccn2)n1)Nc1ccc(Cl)cc1
- inhibition [5]: 36.3% (active)
- inhibition [6]: 70% (active)
- inhibition [7]: 67.1% (active)
- inhibition [8]: 41.4% (active)

Compound: CCCCCc1ccc(OCCCC[n+]2ccc(C)cc2)c(CCCCC)c1
- inhibition [5]: 21.4%
- inhibition [6]: 42.3% (active)
- inhibition [7]: 45.7% (active)
- inhibition [8]: 45.6% (active)

Compound: COc1ccc(/C=N/OCC(=O)NC(c2ccccc2)c2ccccc2)cc1OC
- inhibition [5]: 30.5% (active)
- inhibition [6]: 72.7% (active)
- inhibition [7]: 66.4% (active)
- inhibition [8]: 54.7% (active)

Compound: O=C(Cn1ncc(Cl)c(Cl)c1=O)Nc1ccc2c(c1)OCO2
- inhibition [5]: -10.7%
- inhibition [6]: 38.1%
- inhibition [7]: 47.4% (active)
- inhibition [8]: -13.7%

Compound: COC(=O)CNC(=O)c1nn(-c2cccc(OC)c2)c(=O)c2ccccc12
- inhibition [5]: 25%
- inhibition [6]: 35.9%
- inhibition [7]: 37.3%
- inhibition [8]: -0.96%

Compound: COc1ccc(OC)c(C2=NS(=O)(=O)N(C)C(C(=O)Nc3ccc(C(C)=O)cc3)=C2)c1
- inhibition [5]: 4.76%
- inhibition [6]: 44.8% (active)
- inhibition [7]: 45% (active)
- inhibition [8]: -9.42%
